Screening data from PubChem BioAssay.
FMDV inh: foot and mouth disease virus antiviral activity | FMDV antiviral cell-based qHTS | AID 1159524 | 410,000 tested, 1.2% active | Potency, µM (highest dose often 57.9 µM), hits mostly inhibitors; calls by dose curve; tested in HEK293T cells; note: read-out not given here; nearly all actives have a fitted effect of over 45% in size
Vaccinia mCherry: vaccinia inhibition (mCherry reporter); AID 720579; Vaccinia virus mCherry reporter infection, fluorescence; Potency, µM (top dose mostly 36.5 µM), usual class: inhibitors; 310,000 tested, 0.63% active; calls by dose curve; tested in A549 cells; note: nearly all actives have a fitted effect of over 35% in size
MARV entry inh: Marburg virus entry inhibition; Marburg virus pseudotyped entry inhibition, cell reporter; Potency, µM (doses to about 37.8 µM), actives largely listed as inhibitors; 300,000 tested, 1.8% active; AID 540276; calls by dose curve; tested in HEK293 cells
VACV Venus inh: vaccinia inhibition (Venus reporter). Vaccinia virus Venus reporter expression, fluorescence. Potency, µM (series often up to 36.5 µM), actives largely listed as inhibitors. 330,000 tested, 0.46% active. AID 720580; calls by dose curve; tested in A549 cells; note: nearly all actives have a fitted effect of over 30% in size
HCMV antiviral: human cytomegalovirus inhibition; HFF cells, HCMV-luciferase reporter, 72 h; hits give low values; activity change, negative = inhibition, % at 57.5 µM; 410,000 tested, 4.5% active; AID 1259415; in the data active = activity change below about -60%; inconclusive = no clear call, values can overlap the other calls; inactive = above about -39%
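Inhibition of viral replication was scored as loss of reporter luminescence in HFFs infected with HCMV-luciferase (MOI 1 PFU/cell) for 72 h; compounds tested at 2 doses, normalized to buffer and Salinomycin controls.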
Lassa entry inh: Lassa virus entry inhibition | Lassa virus pseudotype entry inhibition, cell reporter | Potency, µM (top dose mostly 37.9 µM), hits mostly inhibitors | 300,000 tested, 1.2% active | AID 540256; calls by dose curve; tested in HEK293 cells; note: nearly all actives have a fitted effect of over 50% in size
Numbers stand for hits; – = inactive; ? = inconclusive; · = no result given; [ ] = remark or other dose. A selection: hits, their analogues and other compounds. The true share with any hit is near 6.5%.

SMILES | FMDV inh | Vaccinia mCherry | MARV entry inh | VACV Venus inh | HCMV antiviral | Lassa entry inh
CC1=C(C)C(=O)N(c2ccccn2)C1=O | – | · | – | – | – | –
Cn1c(/C=C/c2ccc(Cl)cc2)c([N+](=O)[O-])c(=O)n(C)c1=O | 18µM | · | · | · | -98 | ·
Cc1ccc(C(NC(=O)C(C)C)c2cc([N+](=O)[O-])c3cccnc3c2O)cc1 (stereo unspecified) | – | – | ? | ? | – | –
Cc1ccc(-c2csc3ncnc(Nc4ccc(N5CCOCC5)cc4)c23)cc1 | ? | – | ? | – | -90 | 13µM
C(=Nc1ccc2ccccc2n1)c1ccccn1 | · | – | · | – | · | ·
COc1cccc(CN2CC3(CN(S(C)(=O)=O)C3)c3c(n(C)c4cc(OC)ccc34)[C@H]2CO)c1 | · | · | · | · | – | ·
CCOC(=O)C1=C(C)N=c2s/c(=C\c3ccc(O)c([N+](=O)[O-])c3)c(=O)n2C1c1ccccc1OC (stereo unspecified) | ? | – | – | – | ? | –
CC(C)N(C(=O)[C@H]1C[C@H](CC(=O)NCC23CC4CC(CC(C4)C2)C3)C(=O)N2CCc3c([nH]c4ccc(Cl)cc34)[C@]12C)C(C)C | ? | ? | · | 13µM | – | ·
CC(C)c1ccc(NC(=O)CN2CCN(c3ccccn3)CC2)cc1 | – | · | · | · | – | ·
CC(=O)NC(c1cccs1)c1cc(F)c2cccnc2c1O (stereo unspecified) | – | · | · | · | -100 | ·
CN1C/C(=C/c2ccsc2)C(=O)/C(=C/c2ccsc2)C1 | 28.2µM | ? | 5.01µM | ? | -85.7 | ?
CCNS(=O)(=O)c1ccc(CCC(=O)N2CCN(c3cccc(Cl)c3)CC2)cc1 | 28.2µM | – | ? | – | – | ?
Cc1ccc(C2(C)CC(C)(C)N(C(=O)CSc3nnc(C)s3)c3ccccc32)cc1 (stereo unspecified) | ? | – | ? | – | – | 7.9µM
Cc1ccc(C)c(N2CCN(S(=O)(=O)c3c(C)noc3/C=C/N(C)C)CC2)c1 | ? | · | 13µM | – | – | ?
CCOc1ccc(C(=O)Nc2ccc(-c3nc4cc(CC)ccc4o3)cc2)cc1 | – | ? | · | – | -74 | –
CCN(CC)CCNc1nc(SC)nc2sc3c(c12)CCN(C)C3 | – | ? | 7.1µM | – | – | ?
CC(CCN1CCCc2nc(C)c(C)cc21)=NO[C@H](C)c1cn([C@H](CO)Cc2ccccc2)nn1 | · | · | – | · | · | ·
O=CC(=O)c1ccc(Cl)cc1 | · | – | · | – | · | ·
O=C(c1cccc(S(=O)(=O)N2CCc3ccccc3C2)c1)N1CCN(c2ccccc2)CC1 | ? | – | ? | – | – | 16µM
COc1ccc(-c2nc(-c3ccccc3)ncc2S(C)(=O)=O)cc1 | – | – | – | – | – | –
CSC[C@H]1CN(CCc2ccccc2)C(=O)[C@@H]1CC(=O)Nc1ccccc1 | – | – | · | – | – | ·
O=C(c1ccccc1)c1nn(-c2ccccc2)c(=O)cc1-c1ccccc1 | – | – | · | – | · | ·
O=C(NNC(=O)c1cc(-c2ccncc2)nc2ccccc12)Nc1ccc(F)cc1 | – | – | – | – | – | –
COC(=O)C(C(C)=O)[C@@H](NC(=O)OC(C)(C)C)c1ccccc1 (stereo partly specified) | · | · | – | · | · | ·
CCn1nc(C)c(C(=O)Nc2cc(Oc3ccc(Cl)cc3)cc([N+](=O)[O-])c2)c1C | – | – | ? | – | – | –
SMILES | FMDV inh | Vaccinia mCherry | MARV entry inh | VACV Venus inh | HCMV antiviral | Lassa entry inh
Cc1ccc2[nH]c(CSc3nnc(COc4ccccc4C)n3C)cc(=O)c2c1 | ? | – | · | – | – | –
COc1cccc(-c2cccc3c4c([nH]c23)[C@@H]2C[C@H]3[C@@H](C(=O)N2CC4)[C@H](C)ON3C)c1 | · | · | · | · | – | ·
O=C(Cn1cnc2ccccc21)Nc1ccc(SC(F)F)cc1 | ? | – | 3.2µM | – | – | –
CC(=Cc1ccccc1)C(=O)c1ccccc1 | – | – | · | – | – | ·
Cc1ccc(C(=O)OCC(=O)c2cc(C)n(CC3CCCO3)c2C)cc1 (stereo unspecified) | – | – | ? | – | – | –
Cc1ccc(S(=O)(=O)Nc2ccc(C(=O)Nc3ccncc3)cc2)cc1 | – | – | ? | – | – | –
CC(=O)c1cccc(NC(=O)c2c(F)c(F)c(F)c(F)c2F)c1 | – | · | – | 10µM | – | –
COc1ccc(NS(=O)(=O)c2cc(NC(=O)[C@H](C)NC(N)=O)ccc2N2CCCC2)cc1 | – | – | – | – | -85 | –
Cc1ccc(C(=O)N2CCN(c3ccc(NC(=O)COc4ccccc4C)cc3)CC2)cc1 | 14µM | ? | ? | ? | ? | ?
CCc1ccc(C(O)(C(C)C)C(CN2CCOCC2)c2ccccc2)cc1 (stereo unspecified) | – | · | · | · | -77 | ·
